Drawing on PubChem BioAssay (Tox21), this text covers Potency and outcome for eight compounds.

Records with an inconclusive call do not appear. Where a structure was tested more than once in an assay, its records may differ in their call. Active and inactive are the calls of the source. Unless noted, calls come from the whole dose curve; as a rule, active = well fitted curve in the direction sought with a large enough effect in the repeat runs; inconclusive = weak or mixed curves; inactive = no such curve, though single readings can be large; an effect the other way counts as inactive or inconclusive.

Assay [1] can be described thus: qHTS RealTime-Glo MT Cell Viability Assay in HEK293 cells - 0 hour (AID 1224880). Note: top concentration of the series differs between compounds; nearly all actives have a fitted effect of over 45% in size. A digest of the protocol: (§1)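 Kinetic, non-lysing viability readout. Seed HEK293 (600/well) with reagent, incubate 5 h at 37 C/5% CO2, pin 23 nL compound in DMSO, incubate at 37 C, read luminescence at 0, 8, 16, 24, 32, 40 h.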
(In general: qHTS replaces the single test concentration by a dilution series.)

Assay [2] is described as follows: A CellTox Green Cytotoxicity Assay to monitor cytotoxicity in HEK293 cells - 32 hour (AID 1224881). Note: nearly all actives have a fitted effect of over 40% in size. Summed up:
(§2)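 Real-time, in one plate: 600 HEK293 cells/well with dead-cell DNA dye, pinned compound after 5 h, 37 C incubation over 40 h; viable cells give no appreciable fluorescence.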

Assay [3] is described as follows: A CellTox Green Cytotoxicity Assay to monitor cytotoxicity in HepG2 cells - 0 hour (AID 1224882). Note: nearly all actives have a fitted effect of over 35% in size. Summed up:
(§3)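 Cytotoxicity was tracked as dead-cell DNA fluorescence in HepG2 cells treated with test compounds at 37 C; each time-point value comes from one kinetic series spanning 0, 8, 16, 24, 32 and 40 h.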

Assay [4] can be described thus: A CellTox Green Cytotoxicity Assay to monitor cytotoxicity in HEK293 cells - 8 hour (AID 1224884). Note: nearly all actives have a fitted effect of over 35% in size. A digest of the protocol: as §2
A short description of assay [5]: qHTS RealTime-Glo MT Cell Viability Assay in HepG2 cells - 16 hour (AID 1224885). Note: nearly all actives have a fitted effect of over 50% in size. Summed up:
(§4)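 Viability was tracked continuously by NanoLuc luminescence from prosubstrate reduced by living HepG2 cells, at successive time points over 40 h of compound exposure. Cells with reagent were preincubated 5 h at 37 °C before compound addition.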

Assay [6] can be described thus: qHTS RealTime-Glo MT Cell Viability Assay in HEK293 cells - 24 hour (AID 1224886). Note: nearly all actives have a fitted effect of over 50% in size. Note: potency is the fitted concentration of half-maximal effect. A digest of the protocol: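 Viability tracked continuously by luminescence as live cells reduce a prosubstrate for NanoLuc; HEK293 cells preincubated 5 h, compound-treated at 37 C, and read at 0, 8, 16, 24, 32 and 40 h.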
Assay [7] in a line: qHTS RealTime-Glo MT Cell Viability Assay in HEK293 cells - 8 hour (AID 1224887). Note: nearly all actives have a fitted effect of over 50% in size. Note: potency is the fitted concentration of half-maximal effect. A digest of the protocol: as §1
Assay [8] can be described thus: A CellTox Green Cytotoxicity Assay to monitor cytotoxicity in HEK293 cells - 16 hour (AID 1224888). Note: nearly all actives have a fitted effect of over 35% in size. A digest of the protocol: as §2
The nature of assay [9]: qHTS RealTime-Glo MT Cell Viability Assay in HepG2 cells - 0 hour (AID 1224889). Note: nearly all actives have a fitted effect of over 50% in size. Summed up: as §4
The nature of assay [10]: A CellTox Green Cytotoxicity Assay to monitor cytotoxicity in HepG2 cells - 8 hour (AID 1224890). Note: nearly all actives have a fitted effect of over 45% in size. A digest of the protocol:
as §3

The nature of assay [11]: qHTS assay to identify small molecule antagonists of the estrogen receptor alpha (ER-alpha) signaling pathway using the BG1 cell line in the presence of 0.1 nM 17-beta-estradiol - cell viability counter screen (AID 1259241). Note: nearly all actives have a fitted effect of over 40% in size. Summed up: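 CellTiter-Fluor read (30 min, 37C) on ER-alpha/ERE-luc VM7Luc4E2 cells; 22 hr compound treatment; agonist 0.1 nM E2 final; same-well multiplex.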

A short description of assay [12]: qHTS assay to identify small molecule antagonists of the androgen receptor (AR) signaling pathway using the MDA cell line in the presence of 0.5 nM R1881 - cell viability counter screen (AID 1259242). Note: nearly all actives have a fitted effect of over 45% in size. Summed up:
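Cells seeded at 3,000/well and allowed 5 hr at 37C, 0% CO2 before compound transfer and R1881 (0.5 nM final) addition; 16 hr later, live-cell protease fluorescence indicated cytotoxicity.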

In assay [13] the target is Androgen receptor (Homo sapiens) (UniProt P10275). Nature of the assay: qHTS assay to identify small molecule antagonists of the androgen receptor (AR) signaling pathway using the MDA cell line in the presence of 0.5 nM R1881 (AID 1259243). Note: nearly all actives have a fitted effect of over 50% in size. Summed up: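 Luminescence from an AR/GR-responsive MMTV-luciferase construct in MDA-kb2 breast carcinoma cells, read 30 min after ONE-Glo, following 16 hr co-treatment with compounds and 0.5 nM R1881.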

Assay [14] is described as follows: qHTS assay to identify small molecule HDAC inhibitors - cell viability counter screen (AID 1259365). Summed up: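 To flag cytotoxic hits, 1,500 wild-type HCT-116 cells per well, plated the day before, receive test compounds for 2hr at 37 C before CellTiter-Glo reagent and a luminescence read.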
Assay [15] is described as follows: qHTS assay to identify small molecule agonists of the sonic hedgehog signaling (Shh) pathway - cell viability counter screen (AID 1259366). Note: nearly all actives have a fitted effect of over 50% in size. A digest of the protocol:
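Fluorescence from CellTiter-Fluor reports live cells in this counter screen. NIH/3T3-derived Gli1-Luc reporter cells receive test compounds for 24hr at 37C; reagent goes in at 23hr.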

A short description of assay [16]: qHTS assay to identify small molecule antagonists of the sonic hedgehog signaling (Shh) pathway - cell viability counter screen (AID 1259367). Note: nearly all actives have a fitted effect of over 55% in size. A digest of the protocol:
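Viability was read by CellTiter-Fluor fluorescence in the same wells, reagent added 23 hr into compound treatment and incubated 1 hr at 37C. The 3T3 Gli1-Luc reporter cells (2,000/well) received conditioned medium after compound and ran 24 hr.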

In assay [17] the target is Estrogen receptor (Homo sapiens) (UniProt P03372). Nature of the assay: qHTS assay to identify small molecule antagonists of the estrogen receptor alpha (ER-alpha) signaling pathway using the BG1 cell line in the presence of 0.1 nM 17-beta-estradiol (AID 1259244). Note: nearly all actives have a fitted effect of over 50% in size. A digest of the protocol: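 Luciferase signal from VM7Luc4E2 ERE-reporter cells, co-dosed with test compound and 0.1 nM final 17beta-estradiol for 22 h, read with ONE-Glo.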

A short description of assay [18]: qHTS assay to identify small molecule phospholipidosis (PLD) inducers (AID 1259344; active = well fitted curve in the direction sought with a large enough effect; an effect the other way counts as inactive or inconclusive). A digest of the protocol: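 Phospholipid accumulation was scored by imaging: fixed, Hoechst-counterstained HepG2 cells stained with LipidTOX Red after 24 h compound exposure at 37 C. Read-outs were pit count and pit intensity per well or per cell, with amiodarone and DMSO controls.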

The nature of assay [19]: qHTS assay to identify small molecule HDAC inhibitors (AID 1259364).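 Note: wild-type HCT-116 cells with endogenous class I/II HDAC activity; top concentration of the series differs between compounds; nearly all actives have a fitted effect of over 45% in size.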 Summed up:
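HCT-116 wt cells, 1,500/well, overnight attach. Compounds (DMSO) 2 h, 37 °C. HDAC-Glo I/II, 30 min RT. Luminescence.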

Chain of Estrogen receptor (Homo sapiens) (P03372 whole entry, looked up): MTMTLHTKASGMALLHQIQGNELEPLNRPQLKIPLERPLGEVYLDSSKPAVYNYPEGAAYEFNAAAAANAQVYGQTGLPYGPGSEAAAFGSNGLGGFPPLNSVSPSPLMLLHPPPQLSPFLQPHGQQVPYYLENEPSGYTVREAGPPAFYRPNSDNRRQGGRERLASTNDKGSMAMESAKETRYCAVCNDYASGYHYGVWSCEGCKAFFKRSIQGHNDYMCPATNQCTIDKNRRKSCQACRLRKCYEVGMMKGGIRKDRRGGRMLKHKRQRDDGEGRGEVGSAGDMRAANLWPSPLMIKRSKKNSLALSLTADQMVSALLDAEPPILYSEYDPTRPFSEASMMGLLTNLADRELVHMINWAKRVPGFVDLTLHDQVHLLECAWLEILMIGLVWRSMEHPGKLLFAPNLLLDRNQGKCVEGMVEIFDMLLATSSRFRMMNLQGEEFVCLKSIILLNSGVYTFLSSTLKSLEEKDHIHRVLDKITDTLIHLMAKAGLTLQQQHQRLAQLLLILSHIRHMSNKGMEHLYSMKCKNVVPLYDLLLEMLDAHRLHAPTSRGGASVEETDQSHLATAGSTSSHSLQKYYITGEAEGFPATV
Chain of Androgen receptor (Homo sapiens) (P10275 whole entry, looked up): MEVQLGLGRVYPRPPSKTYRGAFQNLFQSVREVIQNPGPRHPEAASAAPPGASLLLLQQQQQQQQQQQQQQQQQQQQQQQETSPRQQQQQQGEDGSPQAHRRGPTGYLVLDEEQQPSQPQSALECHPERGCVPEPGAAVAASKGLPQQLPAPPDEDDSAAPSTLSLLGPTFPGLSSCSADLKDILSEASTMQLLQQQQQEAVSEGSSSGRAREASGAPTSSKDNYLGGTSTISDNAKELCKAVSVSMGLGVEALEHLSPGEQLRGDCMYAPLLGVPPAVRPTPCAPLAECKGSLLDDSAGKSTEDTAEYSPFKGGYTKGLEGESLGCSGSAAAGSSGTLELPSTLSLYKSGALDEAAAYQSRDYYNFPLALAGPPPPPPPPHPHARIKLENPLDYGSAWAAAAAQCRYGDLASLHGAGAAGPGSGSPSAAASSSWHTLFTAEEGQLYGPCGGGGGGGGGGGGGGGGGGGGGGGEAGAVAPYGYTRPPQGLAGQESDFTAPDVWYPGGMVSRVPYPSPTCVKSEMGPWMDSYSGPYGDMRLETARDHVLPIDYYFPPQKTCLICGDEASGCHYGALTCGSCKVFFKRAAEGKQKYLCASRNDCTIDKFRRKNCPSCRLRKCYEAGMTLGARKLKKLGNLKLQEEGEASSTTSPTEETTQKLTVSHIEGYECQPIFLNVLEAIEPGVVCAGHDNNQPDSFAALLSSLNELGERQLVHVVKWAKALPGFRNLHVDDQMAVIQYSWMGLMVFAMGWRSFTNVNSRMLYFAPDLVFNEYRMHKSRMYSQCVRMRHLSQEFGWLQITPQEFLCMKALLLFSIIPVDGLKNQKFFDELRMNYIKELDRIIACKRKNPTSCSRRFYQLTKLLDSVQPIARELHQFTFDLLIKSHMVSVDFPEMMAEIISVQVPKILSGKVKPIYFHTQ

For the compound `CCCCC(CC)COC(=O)c1ccc(C(=O)OCC(CC)CCCC)c(C(=O)OCC(CC)CCCC)c1` (stereo not given), the Potency result in assay [1], in [2], in assay [3], in assay [4], in [5] and in assay [6] was “inactive” in each case. Further, the Potency entry in assay [7], in assay [8], in [9], in assay [10], in assay [11] and in assay [12] was “inactive” each time. The Potency entry in assay [13], in assay [15] and in [16] was “inactive” throughout. In addition, the outcome in assay [14] was inactive.
`NCc1cccnc1`: the Potency entry in assay [1], in [2], in assay [3], in assay [4], in [5] and in assay [6] was “inactive” in each case. Besides, the Potency entry in assay [7], in assay [8], in assay [9], in assay [10], in assay [11] and in assay [12] was “inactive” each time. Moreover, the Potency entry in [17], in assay [19], in assay [15] and in [16] was “inactive” throughout. The compound was called inactive in assay [18] and in [14].
In the case of `CC(C)(c1cc(Cl)c(O)c(Cl)c1)c1cc(Cl)c(O)c(Cl)c1`, the Potency entry in assay [1], in [2], in assay [3], in [4], in assay [5] and in [6] was “inactive” each time. Besides, the Potency result in [7], in assay [8], in [9], in assay [10], in assay [11] and in assay [12] was “inactive” in each case. For the same compound, the Potency result in assay [15] and in [16] was “inactive” in each case. The compound was called inactive in [14].
In the case of `Oc1cc(Cl)c(Cl)cc1Cl`, the Potency entry in [1], in assay [2], in assay [3], in assay [4], in assay [5] and in assay [6] was “inactive” throughout. Moreover, the Potency entry in [8], in assay [9], in assay [10], in assay [11], in assay [12] and in [15] was “inactive” in each case. In addition, in [16], the Potency entry is “inactive”. Also, the call in assay [18] and in [14] was inactive.
`CCN(N=O)C(N)=O`: the Potency result in assay [1], in assay [2], in [3], in assay [4], in [5] and in assay [6] was “inactive” throughout. Further, the Potency entry in assay [7], in assay [8], in assay [9], in assay [10], in [11] and in assay [12] was “inactive” throughout. Further, the Potency result in assay [17], in assay [19], in [15] and in [16] was “inactive” throughout. In addition, in assay [14], the compound was called inactive.
On to `Oc1cc(Cl)ccc1Cl`, for which the Potency entry in [1], in [2], in assay [3], in [4], in assay [5] and in assay [6] was “inactive” throughout. For the same compound, the Potency entry in assay [7], in assay [8], in assay [9], in assay [10], in [11] and in [12] was “inactive” throughout. The Potency entry in [19], in assay [15] and in [16] was “inactive” in each case. Also, in assay [14], the outcome was inactive.
As to `Nc1ccc(Cl)c(Cl)c1`, the Potency entry in [1], in [2], in assay [3], in assay [4], in [5] and in [6] was “inactive” in each case. Moreover, the Potency result in assay [7], in [8], in [9], in [10], in assay [11] and in assay [12] was “inactive” in each case. The Potency entry in assay [19], in assay [15] and in [16] was “inactive” each time. Besides, in assay [14], the call was inactive.
In the case of `CCOC(=O)C(C)OC(=O)c1cc(Oc2ccc(C(F)(F)F)cc2Cl)ccc1[N+](=O)[O-]` (stereo not given), the Potency entry in assay [1], in assay [2], in [3], in assay [4], in assay [5] and in assay [8] was “inactive” in each case. Also, the Potency entry in [9], in [10], in [11], in assay [12], in assay [17] and in [19] was “inactive” each time. For the same compound, the Potency result in assay [15] and in assay [16] was “inactive” each time. Moreover, the Potency in [6] is 30.7 µM (active) and inactive; in assay [7], 30.7 µM (active). Besides, the compound was classed as inactive in [14].
